One sequence from PMC7862700, “An all-to-all approach to the identification of sequence-specific readers for epigenetic DNA modifications on cytosine” can be followed below.

Common to all, as to assay: DAPPL (digital affinity profiling via proximity ligation, sequencing); 10 mM Tris-HCl pH 7.5, 50 mM NaCl, 1 mM DTT, 4% glycerol, room temperature, 30 min; GST-TFs on glutathione beads, 16-mer random dsDNA library, 0.1% formaldehyde crosslink after washing; high values mean tight binding
One experiment has as its target T1, FEV (Homo sapiens, UniProt Q99581 1-238).
T1 sequence: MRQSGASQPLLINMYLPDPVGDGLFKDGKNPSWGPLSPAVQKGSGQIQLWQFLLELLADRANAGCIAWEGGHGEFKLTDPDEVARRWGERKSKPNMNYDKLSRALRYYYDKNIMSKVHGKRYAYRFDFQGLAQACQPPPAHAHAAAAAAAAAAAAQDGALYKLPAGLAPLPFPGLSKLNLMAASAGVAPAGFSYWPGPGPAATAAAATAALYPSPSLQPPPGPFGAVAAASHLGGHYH
Particulars: protein: recombinant; tags: N-terminal GST; dsDNA, one strand shown. A digest of the protocol:
(§1)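 In yeast, human transcription factors were expressed with a GST fusion, then pulled down on glutathione beads and given DNA barcodes. Pooled with a tag-only sample, they were exposed to 200 nmole of a 16-mer random double-stranded DNA library (Tris/NaCl/DTT/glycerol buffer, room temperature, 30 min), washed, crosslinked with 0.1% formaldehyde, proximity-ligated using BsaI/T4 ligase for 1 h at 37 °C, PCR-amplified and read on an Illumina NextSeq500. Each hexamer's frequency of reads for a factor, divided by the matching frequency for the tag-only sample, gives the binding signal.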

The target in a further experiment is ETV5 (Homo sapiens, UniProt P41161 1-510). The following applies: protein: recombinant; tags: N-terminal GST; dsDNA, one strand shown. A digest of the protocol: as §1
Chain of ETV5 (P41161 whole entry): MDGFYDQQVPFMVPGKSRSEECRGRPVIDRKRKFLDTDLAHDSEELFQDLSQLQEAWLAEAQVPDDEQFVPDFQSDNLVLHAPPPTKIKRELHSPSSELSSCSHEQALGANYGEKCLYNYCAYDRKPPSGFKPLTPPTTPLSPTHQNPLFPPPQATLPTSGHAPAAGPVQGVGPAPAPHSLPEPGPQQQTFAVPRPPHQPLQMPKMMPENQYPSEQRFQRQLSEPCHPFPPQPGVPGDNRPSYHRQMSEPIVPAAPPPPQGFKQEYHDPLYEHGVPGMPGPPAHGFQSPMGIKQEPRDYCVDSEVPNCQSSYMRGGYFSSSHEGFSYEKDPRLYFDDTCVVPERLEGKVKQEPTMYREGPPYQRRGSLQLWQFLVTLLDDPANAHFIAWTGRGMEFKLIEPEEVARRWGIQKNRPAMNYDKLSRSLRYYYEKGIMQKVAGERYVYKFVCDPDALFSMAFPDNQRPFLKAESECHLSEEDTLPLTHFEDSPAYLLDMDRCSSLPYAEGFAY
The target of a further experiment is HSF1 (Homo sapiens, UniProt Q00613 1-529). Particulars: protein: recombinant; tags: N-terminal GST; chain copies: 3; dsDNA, one strand shown. A digest of the protocol:
as §1

The next experiment concerns the target T2, SPIC (Homo sapiens, UniProt Q8N5J4 1-248).
T2 sequence: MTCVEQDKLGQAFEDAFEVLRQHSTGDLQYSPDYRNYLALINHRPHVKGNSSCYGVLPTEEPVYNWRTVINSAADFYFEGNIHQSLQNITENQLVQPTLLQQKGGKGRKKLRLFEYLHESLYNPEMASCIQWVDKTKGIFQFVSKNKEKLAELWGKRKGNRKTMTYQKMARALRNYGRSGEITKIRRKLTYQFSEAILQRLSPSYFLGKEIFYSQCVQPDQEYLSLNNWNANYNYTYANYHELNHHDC
The following applies: protein: recombinant; tags: N-terminal GST; dsDNA, one strand shown. A digest of the protocol: as §1

In a further experiment the target is ELF4 (Homo sapiens, UniProt Q99607 1-663). The following applies: protein: recombinant; tags: N-terminal GST; dsDNA, one strand shown. A digest of the protocol: as §1
Chain of ELF4 (Q99607 whole entry): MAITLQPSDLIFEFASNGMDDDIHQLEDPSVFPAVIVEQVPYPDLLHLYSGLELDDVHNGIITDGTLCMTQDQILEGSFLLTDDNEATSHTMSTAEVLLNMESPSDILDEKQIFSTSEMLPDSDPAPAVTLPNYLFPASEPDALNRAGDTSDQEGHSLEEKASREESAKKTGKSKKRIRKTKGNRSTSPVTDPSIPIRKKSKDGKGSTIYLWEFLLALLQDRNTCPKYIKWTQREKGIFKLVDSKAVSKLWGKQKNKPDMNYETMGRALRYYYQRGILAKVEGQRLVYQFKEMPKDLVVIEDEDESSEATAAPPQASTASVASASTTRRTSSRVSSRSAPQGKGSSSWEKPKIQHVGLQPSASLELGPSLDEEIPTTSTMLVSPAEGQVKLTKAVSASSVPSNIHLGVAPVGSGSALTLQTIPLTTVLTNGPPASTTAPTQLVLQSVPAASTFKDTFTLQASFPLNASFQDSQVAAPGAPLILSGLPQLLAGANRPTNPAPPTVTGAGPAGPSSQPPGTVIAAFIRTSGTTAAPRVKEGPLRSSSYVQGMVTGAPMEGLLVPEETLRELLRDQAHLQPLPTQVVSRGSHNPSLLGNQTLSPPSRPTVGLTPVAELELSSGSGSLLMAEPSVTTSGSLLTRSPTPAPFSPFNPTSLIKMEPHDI
Another experiment concerns the target T3, ELK4 (Homo sapiens, UniProt P28324-2 1-405).
T3 sequence: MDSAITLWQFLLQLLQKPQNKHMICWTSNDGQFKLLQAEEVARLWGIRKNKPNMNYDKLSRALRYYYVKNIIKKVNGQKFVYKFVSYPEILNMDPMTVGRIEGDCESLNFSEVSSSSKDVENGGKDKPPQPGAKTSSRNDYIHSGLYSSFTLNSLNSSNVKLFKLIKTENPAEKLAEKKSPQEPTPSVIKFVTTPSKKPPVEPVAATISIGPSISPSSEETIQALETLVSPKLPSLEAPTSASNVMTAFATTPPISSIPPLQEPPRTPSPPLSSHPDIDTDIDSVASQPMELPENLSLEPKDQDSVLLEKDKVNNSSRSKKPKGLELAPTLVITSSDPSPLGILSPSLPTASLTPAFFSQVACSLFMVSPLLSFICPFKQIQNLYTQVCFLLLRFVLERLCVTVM
The following applies: protein: recombinant; tags: N-terminal GST; dsDNA, one strand shown. A digest of the protocol:
as §1

For another experiment, the target named is T4, ETV2 (Homo sapiens, UniProt O00321 1-342).
T4 sequence: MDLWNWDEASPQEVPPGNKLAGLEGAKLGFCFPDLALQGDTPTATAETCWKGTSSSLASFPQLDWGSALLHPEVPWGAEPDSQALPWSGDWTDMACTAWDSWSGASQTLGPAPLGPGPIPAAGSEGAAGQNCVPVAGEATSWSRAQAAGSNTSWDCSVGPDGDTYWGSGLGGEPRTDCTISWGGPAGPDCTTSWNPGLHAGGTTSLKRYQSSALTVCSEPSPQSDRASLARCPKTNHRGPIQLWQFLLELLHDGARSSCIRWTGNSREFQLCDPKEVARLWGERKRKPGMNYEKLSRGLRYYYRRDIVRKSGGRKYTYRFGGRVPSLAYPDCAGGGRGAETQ
Particulars: protein: recombinant; tags: N-terminal GST; dsDNA, one strand shown. A digest of the protocol:
as §1

Another experiment has as its target T5, ELF3 (Homo sapiens, UniProt P78545 1-371).
T5 sequence: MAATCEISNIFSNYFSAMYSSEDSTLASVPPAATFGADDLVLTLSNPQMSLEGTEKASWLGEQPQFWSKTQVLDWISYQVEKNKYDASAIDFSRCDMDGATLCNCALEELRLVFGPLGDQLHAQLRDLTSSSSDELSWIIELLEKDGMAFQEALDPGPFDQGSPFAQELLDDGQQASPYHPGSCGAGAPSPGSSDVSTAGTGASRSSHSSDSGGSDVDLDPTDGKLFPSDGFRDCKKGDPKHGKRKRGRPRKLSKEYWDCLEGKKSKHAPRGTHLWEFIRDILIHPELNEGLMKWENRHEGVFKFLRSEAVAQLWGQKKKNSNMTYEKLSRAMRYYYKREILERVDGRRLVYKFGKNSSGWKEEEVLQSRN
Particulars: protein: recombinant; tags: N-terminal GST; dsDNA, one strand shown. A digest of the protocol: as §1

In the next experiment the target is CRX (Homo sapiens, UniProt O43186 1-299). The following applies: protein: recombinant; tags: N-terminal GST; dsDNA, one strand shown. A digest of the protocol:
as §1

In another experiment the target is ETV1 (Homo sapiens, UniProt P50549 1-477). Particulars: protein: recombinant; tags: N-terminal GST; dsDNA, one strand shown. A digest of the protocol:
as §1

A further experiment addresses T6, ERF (Homo sapiens, UniProt P50548 1-548).
T6 sequence: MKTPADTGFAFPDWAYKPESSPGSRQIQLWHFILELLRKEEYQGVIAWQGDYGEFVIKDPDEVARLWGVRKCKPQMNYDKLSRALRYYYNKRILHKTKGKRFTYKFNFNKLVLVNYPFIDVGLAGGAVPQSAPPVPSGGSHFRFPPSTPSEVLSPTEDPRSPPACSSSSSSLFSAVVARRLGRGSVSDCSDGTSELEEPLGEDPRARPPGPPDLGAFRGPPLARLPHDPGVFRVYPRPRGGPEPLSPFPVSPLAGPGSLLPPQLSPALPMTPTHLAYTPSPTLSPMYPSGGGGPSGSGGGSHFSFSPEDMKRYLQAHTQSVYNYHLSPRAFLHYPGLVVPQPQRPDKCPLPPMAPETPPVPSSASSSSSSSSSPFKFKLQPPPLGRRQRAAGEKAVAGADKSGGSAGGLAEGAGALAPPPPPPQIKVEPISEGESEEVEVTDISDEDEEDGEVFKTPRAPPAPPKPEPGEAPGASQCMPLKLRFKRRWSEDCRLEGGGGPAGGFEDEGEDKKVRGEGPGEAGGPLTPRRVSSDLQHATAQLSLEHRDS
The following applies: protein: recombinant; tags: N-terminal GST; dsDNA, one strand shown. A digest of the protocol:
as §1

In the next experiment the target is T7, ETV3L (Homo sapiens, UniProt Q6ZN32 1-361).
T7 sequence: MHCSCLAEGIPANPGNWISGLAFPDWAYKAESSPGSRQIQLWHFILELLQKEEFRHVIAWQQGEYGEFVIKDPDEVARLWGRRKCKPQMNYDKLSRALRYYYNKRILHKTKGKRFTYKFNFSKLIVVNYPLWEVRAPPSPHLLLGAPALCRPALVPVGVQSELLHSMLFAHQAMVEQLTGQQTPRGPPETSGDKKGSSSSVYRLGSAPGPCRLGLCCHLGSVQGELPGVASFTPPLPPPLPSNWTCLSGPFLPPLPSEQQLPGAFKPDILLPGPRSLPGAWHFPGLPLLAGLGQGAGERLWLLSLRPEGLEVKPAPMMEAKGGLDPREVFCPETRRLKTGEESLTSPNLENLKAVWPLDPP
The following applies: protein: recombinant; tags: N-terminal GST; dsDNA, one strand shown. A digest of the protocol:
as §1

Another experiment deals with T8, ETS2 (Homo sapiens, UniProt P15036 1-469).
T8 sequence: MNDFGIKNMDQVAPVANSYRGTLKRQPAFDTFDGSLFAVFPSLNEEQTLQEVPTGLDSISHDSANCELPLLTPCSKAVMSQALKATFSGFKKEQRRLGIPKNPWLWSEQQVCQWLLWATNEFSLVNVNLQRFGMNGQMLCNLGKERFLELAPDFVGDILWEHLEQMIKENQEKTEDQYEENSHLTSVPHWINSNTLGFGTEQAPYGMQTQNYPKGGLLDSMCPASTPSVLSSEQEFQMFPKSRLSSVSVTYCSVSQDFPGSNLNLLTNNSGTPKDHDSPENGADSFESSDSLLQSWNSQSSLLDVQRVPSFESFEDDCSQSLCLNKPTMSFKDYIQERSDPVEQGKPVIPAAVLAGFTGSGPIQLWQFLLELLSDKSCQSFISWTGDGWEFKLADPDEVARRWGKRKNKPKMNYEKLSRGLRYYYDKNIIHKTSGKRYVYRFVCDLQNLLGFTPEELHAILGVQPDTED
Particulars: protein: recombinant; tags: N-terminal GST; dsDNA, one strand shown. A digest of the protocol: as §1

The target of a further experiment is T9, SPDEF (Homo sapiens, UniProt O95238 1-335).
T9 sequence: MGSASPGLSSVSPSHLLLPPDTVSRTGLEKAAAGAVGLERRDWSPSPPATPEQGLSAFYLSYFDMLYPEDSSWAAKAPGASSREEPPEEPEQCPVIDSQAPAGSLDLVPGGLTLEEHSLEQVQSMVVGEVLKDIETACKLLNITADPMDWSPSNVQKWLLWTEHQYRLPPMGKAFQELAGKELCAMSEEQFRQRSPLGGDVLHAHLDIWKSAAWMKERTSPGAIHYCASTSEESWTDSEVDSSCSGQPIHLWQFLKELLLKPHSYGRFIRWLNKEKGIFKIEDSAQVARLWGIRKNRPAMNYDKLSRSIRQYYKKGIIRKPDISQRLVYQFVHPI
Particulars: protein: recombinant; tags: N-terminal GST; dsDNA, one strand shown. A digest of the protocol: as §1

For another experiment, the target named is T10, ETV7 (Homo sapiens, UniProt Q9Y603 1-341).
T10 sequence: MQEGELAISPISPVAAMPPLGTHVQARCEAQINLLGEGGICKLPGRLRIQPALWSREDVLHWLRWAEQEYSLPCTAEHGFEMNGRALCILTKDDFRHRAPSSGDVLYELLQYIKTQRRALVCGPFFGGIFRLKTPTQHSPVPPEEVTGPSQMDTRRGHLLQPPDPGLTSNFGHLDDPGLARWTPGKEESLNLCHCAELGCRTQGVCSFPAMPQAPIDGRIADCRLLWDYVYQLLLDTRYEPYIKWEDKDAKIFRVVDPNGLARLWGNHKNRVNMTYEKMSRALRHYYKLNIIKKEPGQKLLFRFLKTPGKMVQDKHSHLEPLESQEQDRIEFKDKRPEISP
The following applies: protein: recombinant; tags: N-terminal GST; dsDNA, one strand shown. A digest of the protocol: as §1

A further experiment addresses T11, ELF5 (Homo sapiens, UniProt Q9UKW6-2 1-255).
T11 sequence: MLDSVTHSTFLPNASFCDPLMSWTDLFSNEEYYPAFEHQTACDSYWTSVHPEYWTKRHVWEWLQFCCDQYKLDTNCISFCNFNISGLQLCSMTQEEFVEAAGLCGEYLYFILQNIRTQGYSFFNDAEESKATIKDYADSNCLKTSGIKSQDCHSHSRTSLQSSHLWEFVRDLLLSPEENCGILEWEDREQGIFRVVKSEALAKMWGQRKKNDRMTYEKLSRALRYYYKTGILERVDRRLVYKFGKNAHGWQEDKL
Particulars: protein: recombinant; tags: N-terminal GST; dsDNA, one strand shown. A digest of the protocol: as §1

The target in the next experiment is T12, ETV3 (Homo sapiens, UniProt P41162-2 1-143).
T12 sequence: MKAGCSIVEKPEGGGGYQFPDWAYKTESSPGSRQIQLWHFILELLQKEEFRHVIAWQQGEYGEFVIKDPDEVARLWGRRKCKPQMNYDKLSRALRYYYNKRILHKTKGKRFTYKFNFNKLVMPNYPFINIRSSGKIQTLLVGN
Particulars: protein: recombinant; tags: N-terminal GST; dsDNA, one strand shown. A digest of the protocol: as §1

The next experiment addresses ETV6 (Homo sapiens, UniProt P41212 1-452). Particulars: protein: recombinant; tags: N-terminal GST; dsDNA, one strand shown. A digest of the protocol:
as §1

Chain of ETV1 (P50549 whole entry): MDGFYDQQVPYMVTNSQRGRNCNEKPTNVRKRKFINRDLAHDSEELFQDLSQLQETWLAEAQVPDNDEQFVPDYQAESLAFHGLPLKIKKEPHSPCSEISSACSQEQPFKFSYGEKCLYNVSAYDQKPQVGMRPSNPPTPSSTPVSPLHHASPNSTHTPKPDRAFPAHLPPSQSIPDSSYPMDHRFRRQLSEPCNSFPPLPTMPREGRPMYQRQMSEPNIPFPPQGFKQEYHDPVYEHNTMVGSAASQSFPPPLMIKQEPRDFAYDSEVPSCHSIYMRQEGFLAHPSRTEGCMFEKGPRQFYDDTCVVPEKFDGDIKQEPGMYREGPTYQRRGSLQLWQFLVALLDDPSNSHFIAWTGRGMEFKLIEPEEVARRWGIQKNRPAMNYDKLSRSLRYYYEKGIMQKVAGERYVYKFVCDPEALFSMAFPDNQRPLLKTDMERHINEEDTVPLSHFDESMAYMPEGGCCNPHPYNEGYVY
Chain of CRX (O43186 whole entry): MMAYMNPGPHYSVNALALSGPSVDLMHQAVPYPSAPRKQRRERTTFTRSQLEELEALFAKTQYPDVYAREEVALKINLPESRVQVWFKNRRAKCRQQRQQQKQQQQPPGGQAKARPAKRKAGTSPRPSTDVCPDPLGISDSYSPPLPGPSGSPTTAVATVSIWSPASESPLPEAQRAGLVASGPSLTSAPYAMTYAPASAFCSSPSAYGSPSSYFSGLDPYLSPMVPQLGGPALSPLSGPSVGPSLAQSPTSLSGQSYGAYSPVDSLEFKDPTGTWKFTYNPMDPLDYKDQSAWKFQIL
Chain of ETV6 (P41212 whole entry): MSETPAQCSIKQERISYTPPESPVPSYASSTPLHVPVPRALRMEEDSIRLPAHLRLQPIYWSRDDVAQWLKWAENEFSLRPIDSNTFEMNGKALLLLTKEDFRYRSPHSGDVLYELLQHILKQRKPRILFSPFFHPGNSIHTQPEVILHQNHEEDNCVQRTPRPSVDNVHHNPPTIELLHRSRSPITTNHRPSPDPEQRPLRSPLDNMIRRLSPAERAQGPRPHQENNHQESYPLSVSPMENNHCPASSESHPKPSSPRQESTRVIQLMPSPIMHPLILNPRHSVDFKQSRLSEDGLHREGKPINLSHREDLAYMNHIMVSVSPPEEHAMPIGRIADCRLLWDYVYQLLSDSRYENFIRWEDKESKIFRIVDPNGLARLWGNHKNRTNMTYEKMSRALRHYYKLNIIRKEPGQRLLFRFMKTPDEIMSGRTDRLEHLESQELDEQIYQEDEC
Chain of HSF1 (Q00613 whole entry): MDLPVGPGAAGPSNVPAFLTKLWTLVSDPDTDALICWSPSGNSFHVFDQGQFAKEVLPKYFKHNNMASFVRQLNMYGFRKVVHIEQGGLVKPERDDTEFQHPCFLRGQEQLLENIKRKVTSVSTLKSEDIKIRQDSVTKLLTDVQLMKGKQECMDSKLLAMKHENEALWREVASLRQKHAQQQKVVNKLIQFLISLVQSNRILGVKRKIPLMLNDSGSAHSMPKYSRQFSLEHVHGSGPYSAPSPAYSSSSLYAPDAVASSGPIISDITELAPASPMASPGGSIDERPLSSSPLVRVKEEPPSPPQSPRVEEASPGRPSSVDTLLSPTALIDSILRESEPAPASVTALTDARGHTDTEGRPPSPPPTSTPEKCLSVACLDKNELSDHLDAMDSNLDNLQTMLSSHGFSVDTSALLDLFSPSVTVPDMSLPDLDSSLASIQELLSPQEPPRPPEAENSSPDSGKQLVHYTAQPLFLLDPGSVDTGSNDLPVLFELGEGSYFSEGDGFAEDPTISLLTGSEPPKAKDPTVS

In the case of AAGTCC, the binding signal with FEV is 1.34 fold enrichment (6-mer frequency, TF over GST control); with ETV5 it was 1.28 fold enrichment (6-mer frequency, TF over GST control); with HSF1, 1.08 fold enrichment (6-mer frequency, TF over GST control); with SPIC, 1.3 fold enrichment (6-mer frequency, TF over GST control); with ELF4 it was 1.19 fold enrichment (6-mer frequency, TF over GST control); with ELK4, 1.25 fold enrichment (6-mer frequency, TF over GST control). The binding signal with ETV2 is 1.19 fold enrichment (6-mer frequency, TF over GST control); with ELF3 it was 1.3 fold enrichment (6-mer frequency, TF over GST control); with CRX it was 1.19 fold enrichment (6-mer frequency, TF over GST control); in the experiment with ETV1, 1.26 fold enrichment (6-mer frequency, TF over GST control); with ERF, 1.08 fold enrichment (6-mer frequency, TF over GST control); with ETV3L, 1.21 fold enrichment (6-mer frequency, TF over GST control). Besides, the binding signal is 1.27 fold enrichment (6-mer frequency, TF over GST control) with ETS2; 1.4 fold enrichment (6-mer frequency, TF over GST control) with SPDEF; 1.23 fold enrichment (6-mer frequency, TF over GST control) with ETV7; 1.34 fold enrichment (6-mer frequency, TF over GST control) with ELF5; 1.37 fold enrichment (6-mer frequency, TF over GST control) with ETV3; 1.2 fold enrichment (6-mer frequency, TF over GST control) with ETV6.
